Fam108B counter – blocks mouse Fam108B hydrolase in RBBP9 counter-screen. recombinant Fam108B, FP-Rh probe fluorescence polarization. inhibition, % at 9.51 µM. 0.33% of 300,000 active. AID 1947;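 active = inhibition above the screen mean inhibition plus 3 SD, computed separately per campaign, cut at about 18% in these data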;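 also: inhibitors lower polarization as less probe binds the enzyme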
PAD4 FP inh – blocks human protein arginine deiminase 4. inhibition, % at 6.36 µM. Q9UM07. 0.41% of 330,000 active. recombinant PAD4, RCA probe fluorescence polarization. AID 485272;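 active = percent inhibition above a cutoff equal to the mean of all tested compounds plus 3 SD, cut at about 15% in these data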;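 also: 0% = PAD4 with RCA probe and DMSO and 100% = probe without PAD4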
Target sequence (Q9UM07 whole entry, looked up): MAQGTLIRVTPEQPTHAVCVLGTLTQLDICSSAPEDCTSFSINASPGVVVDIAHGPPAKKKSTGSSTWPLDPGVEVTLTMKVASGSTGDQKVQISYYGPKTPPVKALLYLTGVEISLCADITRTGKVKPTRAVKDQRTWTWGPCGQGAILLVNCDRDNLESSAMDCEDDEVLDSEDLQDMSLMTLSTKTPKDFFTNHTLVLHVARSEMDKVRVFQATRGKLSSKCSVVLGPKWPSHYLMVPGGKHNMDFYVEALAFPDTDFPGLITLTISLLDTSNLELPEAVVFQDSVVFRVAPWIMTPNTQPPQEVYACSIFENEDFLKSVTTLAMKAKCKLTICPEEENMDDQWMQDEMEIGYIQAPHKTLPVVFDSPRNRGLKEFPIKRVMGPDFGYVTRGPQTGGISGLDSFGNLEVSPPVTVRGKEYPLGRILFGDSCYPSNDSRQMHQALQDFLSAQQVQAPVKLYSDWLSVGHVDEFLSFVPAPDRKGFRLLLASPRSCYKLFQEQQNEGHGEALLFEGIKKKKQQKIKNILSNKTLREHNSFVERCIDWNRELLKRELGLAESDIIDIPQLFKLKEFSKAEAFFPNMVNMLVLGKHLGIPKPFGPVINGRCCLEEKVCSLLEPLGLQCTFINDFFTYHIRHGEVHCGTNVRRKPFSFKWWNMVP
TCR CD3 inh – blocks the human TCR-CD3 interaction; inhibition, % at 9.4 µM; AID 651800; TAMRA-labeled TCR probe fluorescence, biochemical; 0.37% of 360,000 active;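 also: recombinant mutant TCR 2C K166C tagged with TAMRA read by polarization; 0% = receptor in buffer alone and 100% = receptor with positive control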
SIAE inh – inhibitors of human sialic acid acetylesterase SIAE; 0.69% of 370,000 active; SIAE FP-Rh probe binding, fluorescence polarization; inhibition, % at 9.66 µM; Q9HAT2;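 active = inhibition above a cutoff: mean of compounds within the control limits plus 3 SD of those, cut at about 17% in these data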;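 also: 0% = plate median of compound wells and 100% = probe without SIAE protein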
PRMT1 FP inh – PRMT1 (human) inhibition, primary screen; Q99873; recombinant PRMT1, activity-based probe fluorescence polarization; inhibition, % at 2.79 µM; 1.3% of 370,000 active;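 active = inhibition above about 21% made by adding two undisclosed values, limit read from the data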
PME-1 inh – blocks human protein phosphatase methylesterase 1; recombinant PME-1, FP-Rh probe fluorescence polarization; Q9Y570; inhibition, % at 5.9 µM; 0.53% of 320,000 active;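 active = inhibition above the campaign mean of all compounds plus 3 SD, cut at about 26% in these data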;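 also: competitive labeling of PME-1 active site by serine hydrolase directed probe; 0% = PME-1 with DMSO and 100% = wells lacking PME-1 enzyme; inhibitors block probe labeling so polarization falls and inhibition rises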
BSA TAMRA ctr – counter-screen for TCR-CD3 interaction inhibitors: BSA probe. shares compounds with TCR CD3 inh. TAMRA-labeled BSA probe fluorescence counterscreen. 10% of 1,200 active. inhibition, % at 9.4 µM; in the data active = inhibition above about 23%;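 also: 0% = buffer low control and 100% = reference high control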
TCR-CD3 inh conf – TCR-CD3 interaction inhibition, confirmation; shares compounds with TCR CD3 inh; 48% of 1,200 active; TAMRA-labeled TCR probe fluorescence binding assay; inhibition, % at 9.4 µM
PRMT1 confirm – PRMT1 (human) inhibition, FP confirmation; shares compounds with PRMT1 FP inh; recombinant His-PRMT1, activity-based probe fluorescence polarization; inhibition, % at 2.79 µM; 42% of 3,300 active; AID 687036;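 active = mean inhibition across replicates above the hit cutoff derived for the earlier primary screen, cut at about 22% in these data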
SIAE confirm – confirmation of human SIAE inhibitors | 13% of 2,300 active | shares compounds with SIAE inh | SIAE FP-Rh activity-based probe, fluorescence polarization | inhibition, % at 9.66 µM | AID 1117263;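 active = mean inhibition of the replicates above the hit cutoff set in the primary screen, cut at about 17% in these data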;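 also: 0% = SIAE with DMSO and probe and 100% = probe without SIAE; inhibitors lower polarization as more probe stays unbound to SIAE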
An asterisk follows results filed as active; . = no result given. Rows were chosen to be rich in hits. Some 2.6% of all compounds tested hit in one or more screens of this group. Rule as the data show it, unless noted: active = inhibition above about 19%; inactive = the rest.

SMILES | Fam108B counter | PAD4 FP inh | TCR CD3 inh | SIAE inh | PRMT1 FP inh | PME-1 inh | BSA TAMRA ctr | TCR-CD3 inh conf | others
O=C(NCCc1c[nH]c2ccccc12)c1ccc(Sc2ccccc2Cl)c([N+](=O)[O-])c1 | . | . | . | -11 | -3 | . | . | .
CCCCNC(=O)C[C@H]1C(=O)N(Cc2ccc(OC)cc2)C2=CCCCC[C@@]21C(=O)OC | . | . | . | 0 | -10 | . | . | .
C#CCNC(=O)c1cnn(-c2ccccc2)c1N | . | . | . | 7 | -2 | . | . | .
CC(C)CNC(=O)OCc1cn(Cc2cccc(C(F)(F)F)c2)nn1 | . | . | . | 1 | 3 | . | . | .
CCCCC1OC2(C)OC(=N)C1(C#N)C(C#N)(C#N)C2c1ccccc1 (stereo not given) | 2 | 9 | 20* | 38* | 18 | -2 | 4 | 6 | SIAE confirm=2
O=C1/C(=C/c2ccco2)SC(=S)N1c1cccnc1 | . | . | 28* | -2 | 46* | . | -8 | 23* | PRMT1 confirm=20
CCOC(=O)c1ccc(NC(=S)N2CCC(O)CC2)cc1 | 0 | -2 | 0 | -5 | 8 | 4 | . | .
CCN(CC)S(=O)(=O)c1ccc(C(=O)NCc2ccc3c(c2)cc(C)n3C)cc1 | -3 | 0 | 74* | 28* | 18 | -1 | -5 | -1 | SIAE confirm=-4
CC1CCC(=NNC(=O)c2ccccc2-n2cccc2)CC1 (stereo not given) | -1 | -6 | 1 | 0 | -4 | -8 | . | .
CC(C)(C)N(NC(=O)Nc1ccccc1)C(=O)c1ccccc1 | 2 | -8 | -5 | -3 | -4 | 6 | . | .
CCOP(=O)(OCC)C(NC(=O)Nc1ccc(Cl)cc1)C(=O)N(CC)CC (stereo not given) | -1 | -6 | 21* | -7 | -2 | -3 | 0 | 1
Oc1ccccc1/C=N/c1c(-c2ccco2)nc2ccccn12 | 5 | -1 | 20* | 15 | 27* | 2 | 1 | 4 | PRMT1 confirm=6
COc1cc(/C=N/N2C(=O)CSC2=S)ccc1O | -28 | -36 | -17 | -23 | 16 | -65 | . | .
O=c1c(OC2OC(CO)C(O)C(O)C2OC2OC(CO)C(O)C(O)C2O)c(-c2ccc(O)cc2)oc2cc(O)cc(O)c12 (stereo not given) | 3 | 4 | 23* | 8 | -1 | 2 | -4 | 14
COC(=O)[C@]12C[C@H](CC(=O)NCCC(C)C)C(=O)N(CCc3ccc(OC)c(OC)c3)C1=C[C@H](C1CCCC1)O[C@@H]2C | . | . | . | 2 | -2 | . | . | .
Cc1n[nH]c(C)c1S(=O)(=O)NC(C)Cc1ccccn1 (stereo not given) | . | . | . | 6 | -1 | . | . | .
Nc1ccc2nc3c(=O)n(CCc4ccccc4)c(=O)[nH]c3nc2c1 | 6 | 14 | 27* | 15 | 136* | 39* | 26* | 21* | PRMT1 confirm=123*
Cc1c(C(=O)N2CCN(CCc3ccccn3)CC2)oc2ccc(F)cc12 | 5 | -2 | 0 | -4 | -4 | 4 | . | .
C=CCN=c1scc(-c2ccco2)n1/N=C/c1ccc(O)c(O)c1O | -6 | 3 | 21* | 2 | 29* | 29* | -20 | 14 | PRMT1 confirm=31*
COC(=O)[C@]12C[C@H](CC(=O)N3CCSCC3)C(=O)N(CCc3ccc(OC)c(OC)c3)C1=C[C@H](C(C)(C)C)O[C@@H]2C | . | . | . | -8 | 2 | . | . | .
CCOc1ccc(N(CC(=O)Nc2c(C)n(C)n(-c3ccccc3)c2=O)S(=O)(=O)c2ccc(C(C)(C)C)cc2)cc1 | . | . | . | -3 | 1 | . | . | .
CC(C)C1Nc2c(O)cc(Cl)c([N+](=O)[O-])c2C2C=CCC21 (stereo not given) | . | . | 20* | 22* | 30* | . | -7 | 3 | PRMT1 confirm=20;SIAE confirm=4
CNc1ccc(Br)cc(C(=O)/C=C/c2ccc(OC)cc2OC)c1=O | 12 | -6 | 19* | 21* | 14 | 1 | -5 | 8 | SIAE confirm=7
COC(=O)[C@]12C[C@H](CC(=O)NCCc3ccccc3OC)C(=O)N(Cc3ccc4c(c3)OCO4)C1=C[C@H](C(C)C)O[C@@H]2C1CC1 | . | . | . | 3 | 2 | . | . | .
c1ccc(-c2nnc(-c3ccco3)o2)cc1 | 0 | -2 | 9 | 0 | 0 | 4 | . | .
SMILES | Fam108B counter | PAD4 FP inh | TCR CD3 inh | SIAE inh | PRMT1 FP inh | PME-1 inh | BSA TAMRA ctr | TCR-CD3 inh conf | others
Clc1ccc(-c2nc3ccc(Cl)cn3c2Cc2cccc(Cl)c2)cc1 | . | . | 4 | -16 | 2 | . | . | .
COc1ccc(/C=N\NC(=O)c2cc(O)c(O)c(O)c2)cc1CN1CCN(c2ccc(F)cc2)CC1 | 14 | -3 | 23* | 30* | 7 | 21 | -8 | 23* | SIAE confirm=-7
O=c1cc(-c2ccc(O)c(O)c2)oc2cc(O[C@@H]3O[C@H](CO)[C@@H](O)[C@H](O)[C@H]3O)cc(O)c12 | . | -2 | . | . | . | . | . | .
Cn1cc(C(=O)N/N=C/c2c(O)ccc3ccccc23)ccc1=O | 16 | 5 | 38* | 30* | -3 | 13 | -22 | 24* | SIAE confirm=9
CCOc1cc(Br)c(/C=C2/C(=O)N(C)C(=S)N2CC(=O)OC)cc1OC | 4 | -2 | 2 | -3 | 1 | -1 | . | .
C[C@@H]1CCN(C2CC2)S(=O)(=O)c2ccc(N3CC[C@H](N(C)C)C3)cc2O1 | . | . | . | 4 | 0 | . | . | .
Cc1ccc(C(=O)NNC(=O)c2ccccc2O)cc1S(=O)(=O)N1CCCCC1 | 1 | 7 | 24* | 1 | 5 | 4 | -4 | 23*
COc1ccc(-c2nc(-c3ccccc3)c(-c3cc([N+](=O)[O-])ccc3C)[nH]2)cc1OC | 15 | 1 | 6 | 3 | -3 | 2 | . | .
C[C@H]1CN([C@@H](C)CO)C(=O)c2cccc(NC(=O)Nc3ccc(C(F)(F)F)cc3)c2O[C@@H]1CN(C)C(=O)Nc1ccc(F)cc1 | . | 1 | 5 | -56 | 2 | . | . | .
COC(=O)c1cc(-c2ccc(C)c3ccccc23)c(=O)n2c1CCC2 | . | . | . | -6 | -1 | . | . | .
Cc1c[nH]c2cccc(-c3ccccc3)c12 | . | . | . | 10 | 0 | . | . | .
O=C(N/N=C/c1ccoc1)c1ccccc1O | 5 | -4 | 25* | 19* | -1 | 3 | -19 | 15 | SIAE confirm=16
O=C(CNC(=O)c1cccs1)OCC(=O)c1ccccc1 | 4 | 0 | 0 | -7 | -3 | -8 | . | .
CCOC(=O)C(CNc1ccc(O)cc1)NC(=O)c1ccccc1 (stereo not given) | . | . | 65* | 91* | 21 | . | 15 | 8 | SIAE confirm=8
COCCN1C(=O)C2=C(C1=O)C1N(C)c3ccccc3[C@@]13C[C@@H](CO)N(C(C)=O)C3=N2 (stereo not given in full) | . | . | . | 2 | 1 | . | . | .
CCOC(=O)C1CCCN(C(=O)C2COc3ccccc3O2)C1 (stereo not given) | . | . | 28* | 108* | 9 | . | -1 | -5 | SIAE confirm=9
COc1cc(C(=O)OCC(=O)N2CCCC2=O)cc(OC)c1C | . | 2 | 43* | 17* | 96* | . | 5 | 3 | PRMT1 confirm=-1;SIAE confirm=-2
Nc1ccc2c3c(cccc13)C(=O)N(c1ccccc1)C2=O | . | . | 28* | 10 | 174* | . | 43* | 34* | PRMT1 confirm=165*

Screening data deposited in PubChem BioAssay by The Scripps Research Institute Molecular Screening Center.
